# Source: PubChem
# Tau ThT inhib = blocks human tau fibril formation measured by thioflavin T | recombinant tau K18 P301L, heparin-induced fibrillization, ThT fluorescence | Potency, µM (highest dose often 57.4 µM), for the others: at the top dose activity, negative = inhibition, most hits filed as inhibitors | hit rate 2.1% among 270,000 | AID 1460; note: potency is the fitted concentration of half-maximal effect; nearly all actives have a fitted effect of over 55% in size
# Target sequence (P10636 561-689 P618L limits assumed): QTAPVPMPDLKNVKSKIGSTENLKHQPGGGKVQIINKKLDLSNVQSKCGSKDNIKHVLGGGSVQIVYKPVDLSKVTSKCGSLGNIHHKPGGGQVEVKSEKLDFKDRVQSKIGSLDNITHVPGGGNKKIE
#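 Recombinant human tau K18 fragment […] carrying P301L, 15 uM unlabeled plus 0.24 uM Alexa 594-labeled, was fibrillized with 20 uM heparin in 100 mM sodium acetate pH 7 for 6 hr at 37 C; 30 uM ThT fluorescence read after 1 hr.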
# Coupling enz = counter-screen for Giardia aldolase inhibitors: coupling enzyme system. coupling enzyme system counterscreen, AmpLite Red fluorescence. activity change, negative = inhibition, % at 58.2 µM, hits read low. hit rate 0.67% among 290,000. AID 2472; in the data active = activity change below about -30%
#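 Activity here indicates interference with the coupling reaction, not aldolase inhibition. Compounds at 57.5 uM final met coupling enzymes for 10 min at RT; substrate and AmpLite Red detection followed, with a 525/598 nm fluorescence read after 20 min.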
# Sfp inh = inhibitors of Bacillus subtilis Sfp phosphopantetheinyl transferase; hit rate 3.5% among 310,000; Potency, µM, inactives show largest response in the series, negative = inhibition, most hits filed as inhibitors; AID 1490; Biochemical Sfp PPTase activity, qHTS; Q9F4F7;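 note: the enzyme is Sfp with the accession as filed and its product quenches rhodamine fluorescence; potency is the fitted concentration of half-maximal effect; 0% = enzyme reaction without inhibitor and -100% = no enzyme wells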
#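 Compounds were incubated with enzyme (final 15 nM) for 15 min at room temperature before substrate addition started the reaction. Fluorescence at 525 nm excitation, 598 nm emission was recorded immediately and after 30 minutes.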
# Tau fluor cs = counter-screen for tau fibril formation inhibitors. tau K18 P301L Alexa594 fluorescence, heparin fibrillization. Potency, µM (top dose mostly 57.7 µM), inactives show at the highest dose activity change, negative = decrease. hit rate 0.93% among 280,000. AID 1463; note: potency is the fitted concentration of half-maximal effect; nearly all actives have a fitted effect of over 55% in size
#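 Human K18 P301L tau (15 uM unlabeled plus 0.24 uM Alexa 594-labeled, final) in 100 mM sodium acetate pH 7 was mixed with compound and 20 uM heparin and incubated 6 hr at 37 C.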
# G9a inh = inhibitors of human histone lysine methyltransferase G9a; Q96KQ7; hit rate 8.8% among 350,000; Potency, µM (highest dose often 102 µM), for the others: at the top dose activity, negative = inhibition, hits mostly inhibitors; AID 504332; G9a H3K9 monomethylation, AlphaScreen, 2 h; note: potency is the fitted concentration of half-maximal effect; nearly all actives have a fitted effect of over 75% in size
# Target sequence (Q96KQ7 913-1193 limits assumed): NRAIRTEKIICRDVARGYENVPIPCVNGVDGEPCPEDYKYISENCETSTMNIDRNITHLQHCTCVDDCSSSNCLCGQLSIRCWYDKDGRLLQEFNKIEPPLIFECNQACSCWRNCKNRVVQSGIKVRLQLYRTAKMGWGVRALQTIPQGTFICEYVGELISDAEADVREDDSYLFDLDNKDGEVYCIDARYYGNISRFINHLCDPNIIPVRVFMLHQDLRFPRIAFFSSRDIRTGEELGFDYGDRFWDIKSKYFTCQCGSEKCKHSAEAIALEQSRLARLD
#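 Quantitative HTS format: methyltransferase activity on a biotin-tagged H3K9 peptide is measured by AlphaScreen, using a rabbit anti-monomethyl-H3K9 antibody with streptavidin donor and anti-IgG acceptor beads. Final levels are 20 nM enzyme, 500 nM peptide, 20 uM SAM; 2 h RT.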
# Tau fibril FP = inhibitors of human tau fibril formation; P10636; K18 P301L tau heparin fibrillization, Alexa594 FP, 6 h; Potency, µM (doses to about 57.7 µM), for inactives: at the highest dose activity, negative = inhibition, most hits filed as inhibitors; hit rate 0.39% among 280,000; AID 1468; note: potency is the fitted concentration of half-maximal effect; nearly all actives have a fitted effect of over 55% in size
#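 Heparin (20 uM) drove fibril formation of recombinant tau K18 P301L, 15 uM unlabeled with 0.24 uM Alexa 594 label, for 6 hr at 37 C in 100 mM sodium acetate pH 7. Fluorescence polarization (555/632 nm) read 1 hr after 30 uM ThT.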
# * = called active by the depositor; ? = inconclusive; nt = no result shown; [ ] = another dose, or the depositor's remark. Compounds with a hit are over-represented: about 11% of the library has one in this group of screens. Unless noted, calls come from the whole dose curve; as a rule, active = well fitted curve in the direction sought with a large enough effect; inconclusive = small, poorly fitted or top-dose-only effect, or another doubt; inactive = no such curve, though single readings can be large; an effect the other way counts as inactive or inconclusive. Unless noted, % is set by controls: 0 for no effect and ±100 for the full control effect.
SMILES,Tau ThT inhib,Coupling enz,Sfp inh,Tau fluor cs,G9a inh,Tau fibril FP
CCc1cc(C(=O)O)c(NC(=O)/C=C/c2ccc(OC)cc2)s1,13µM*,3,14%,?,-44%,-2%
CC(CC(=O)Nc1nccs1)c1ccccc1 (centres undefined),nt,1,20%,nt,6%,nt
NC(=O)c1ccc(NS(=O)(=O)c2ccc(Br)s2)cc1,nt,nt,nt,nt,4%[12.7 µM],nt
CCOc1ccc(CNC(=S)Nc2ccccc2)cc1Cl,nt,1,15%,nt,nt,nt
CC(C)NC(=O)c1ccc(NC(=O)CC2SC(N3CCCC3)=NC2=O)cc1 (centres undefined),nt,nt,nt,nt,-7%[2.33 µM],nt
N#CCN(C(=O)COC(=O)CCCNC(=O)c1ccc(Cl)cc1)c1ccccc1,nt,nt,nt,nt,-9%[12.7 µM],nt
COc1ccc(NS(=O)(=O)c2cccc(C(=O)N/N=C/c3cn(-c4ccccc4)nc3-c3ccc(OC)cc3)c2)cc1,?,0,13%,?,26%[12.7 µM],32µM*
CC1Cc2ccccc2N1C(=O)CN1CCC(C(N)=O)CC1 (centres undefined),5%,0,-23%,0%,25%,1%
CCC(O)c1nc2ccccc2n1CCOc1cc(C)cc(C)c1 (centres undefined),-17%,nt,nt,-8%,?,-1%
Cc1ccc(N2C(=O)CSC23C(=O)N(CC(=O)NC2CCCCC2)c2ccccc23)cc1 (centres undefined),-8%,nt,nt,-5%,-23%[59 µM],-1%
COc1ccc(S(=O)(=O)Nc2nnc(Cc3ccc(OC)c(OC)c3)s2)cc1,5%,18,50µM*,5%,-49%,2%
O=C(NNc1ccccc1[N+](=O)[O-])NC1CCCCC1,-10%,-11,-14%,2%,50µM*,-2%
CCOC(=O)c1cnc2ccccc2c1Nc1ccc2c(c1)OCCO2,?,-7,-16%,-23%,?,3%
COc1ccc(-c2nc(CCl)cs2)cc1OC,-9%,0,-10%,4%,20µM*,7%
Clc1cc(Br)ccc1OCCCNCc1ccccc1,-5%,0,-22%,-9%,7.1µM*,4%
Cc1ccccc1Nc1sc(C(=O)c2ccccc2)c(N)c1C(=O)NCc1ccc(Cl)cc1,-11%,nt,nt,?,?,13%
COc1ccc(CCNC(=O)c2nnn(CC(=O)Nc3ccccc3)c2N)cc1OC,-3%,-2,-29%,-8%,-14%[0.0925 µM],-6%
CCOc1ccc(C(CC(=O)Nc2cc(C)c(Cl)cc2OC)N2Cc3ccccc3C2=O)cc1OC (centres undefined),-1%,nt,nt,-16%,?,1%
Cn1cccc1Cc1nnc(SCC(=O)N2CCOCC2)n1CCc1ccccc1,-8%,-2,-4%,0%,45µM*,8%
Cc1ccc2cc3c(N)nn(C(=O)c4cccc(F)c4)c3nc2c1,-12%,nt,nt,-16%,?,4%
CC[C@H](NC(C)C)[C@H](O)c1ccc(O)c(O)c1,nt,-36*,-17%,nt,-20%[12.7 µM],nt
Cc1cc(C)cc(C(=O)Nc2nnc3n2CCS3)c1,2%,nt,nt,-4%,8%[59 µM],-4%
CN(/N=C/c1ccc([N+](=O)[O-])o1)c1ccccc1,7.1µM*,-1,3%,?,22µM*,-11%
O=C(Nc1cccc(S(=O)(=O)NC2=NCCCCC2)c1)c1cc(-c2ccncc2)nc2ccccc12,-11%,-2,2%,?,-36%,-3%
O=C(/C=C/c1ccc2c(c1)OCO2)c1ccccn1,14µM*,-16,32µM*,-29%,?,-9%
SMILES,Tau ThT inhib,Coupling enz,Sfp inh,Tau fluor cs,G9a inh,Tau fibril FP
CC1=NN(c2ccc([N+](=O)[O-])cc2)C(c2ccccc2)C1 (centres undefined),?,1,12%,?,-9%[59 µM],2%
COC(=O)N/N=C/c1cn(CCOc2cccc(OC)c2)c2ccccc12,nt,-3,2%,nt,-10%,nt
CC(=O)N1CCc2c(sc(NC(=O)C3CC3)c2-c2nc3ccccc3s2)C1,?,-12,45µM*,-12%,?,-13%
C=CC1=C(C(=O)O)N2C(=O)C(NC(=O)Cc3ccccc3)C2SC1 (centres undefined),?,-42*,?,-14%,?,?
CCOC(=O)CNC(=O)CSc1nnc(NC(=O)c2ccc(C)cc2)s1,18%,-1,15%,4%,-44%,4%
CCNC(=S)Nc1ccc2cn[nH]c2c1,-12%,-2,9%,-2%,15%[59 µM],8%
O=C(Nc1ccc(Cl)c(Cl)c1)Nc1ccccc1O,?,-8,?,13µM*[quencher],?,-5%
CC(=O)Oc1cc2c(C(=O)NCCCN3CCOCC3)c(C)oc2c2ccccc12,?,-38*,-6%,-26%,-10%[2.33 µM],-4%
Nn1c(Cc2ccccc2)nc2cc(Cl)ccc2c1=O,nt,0,2%,nt,?,nt
CCCOC(=O)c1c(NC(=O)CCC(=O)O)sc2c1CCCCC2,-10%,23,?,0%,50µM*,-2%
Cn1cc(S(=O)(=O)c2cccc(Cl)c2)c(=O)c2cc(F)c(N3CCN(c4ccc(F)cc4)CC3)cc21,-8%,nt,nt,-9%,-7%[59 µM],8%
O=C(Nc1cccc(C(=O)N2CCCCC2)c1)c1nsc2ccccc12,-12%,nt,nt,-14%,-30%[59 µM],0%
O=C(CCl)c1ccc2[nH]c(=O)oc2c1,-18%,7,-15%,-13%,45µM*,-1%
COc1ccccc1CNc1ncc(-c2ccccc2)n1C,nt,-4,-19%,nt,nt,nt
OC(COc1cccc2ccccc12)CN1CCN(c2cccc(Cl)c2)CC1 (centres undefined),?,-2,-18%,?,-34%,8%
CO[C@H]1COC(=O)[C@@H](CCSC)NC(=O)C/C=C\[C@@H](C)[C@H](OC)COC(=O)[C@@H](OCc2ccccc2)/C=C\[C@@H]1C,-9%[11.5 µM],1,15%,-12%[11.6 µM],nt,-1%[11.6 µM]
COC(=O)c1sc(NC(=O)c2cccc([N+](=O)[O-])c2)c(C(N)=O)c1C,-15%,5,?,-11%,10µM*,-3%
Cc1nc2ccccc2c(=O)n1/N=C/c1ccc([N+](=O)[O-])o1,28µM*,-12,14%,?,?,?
Cc1ccc(-n2nnnc2-c2cnc3ccc(Cl)cc3c2-c2ccccc2)cc1,?,-1,-11%,-16%,22%[0.0925 µM],-3%
COC(=O)c1cccc(NC(=S)Nc2cc(Cl)ccc2OC)c1,-13%,0,20µM*,?,nt,?
